# From PubChem BioAssay (NCATS)
# Records with an inconclusive call do not appear. A call without a number means that no potency is given here. Active and inactive are the calls of the source. Unless noted, calls follow the shape of the dose curve; as a rule, active = well fitted curve in the direction sought with a large enough effect; inconclusive = small, poorly fitted or top-dose-only effect, or another doubt; inactive = no such curve, though single readings can be large; an effect the other way counts as inactive or inconclusive.
# Key:
# [1] = target: Cytochrome P450 2D6 (Homo sapiens) (UniProt P10635); assay: Cytochrome P450 family 2 subfamily D member 6 (CYP2D6) small molecule antagonists: luciferase biochemical (cell-free) qHTS assay (AID 1645840; active = well fitted curve in the direction sought with a large enough effect in the repeat runs; an effect the other way counts as inactive or inconclusive; also: nearly all actives have a fitted effect of over 55% in size; also: potency is read from the fitted curve at half-maximal effect)
# Chain of Cytochrome P450 2D6 (Homo sapiens) (P10635 whole entry, looked up): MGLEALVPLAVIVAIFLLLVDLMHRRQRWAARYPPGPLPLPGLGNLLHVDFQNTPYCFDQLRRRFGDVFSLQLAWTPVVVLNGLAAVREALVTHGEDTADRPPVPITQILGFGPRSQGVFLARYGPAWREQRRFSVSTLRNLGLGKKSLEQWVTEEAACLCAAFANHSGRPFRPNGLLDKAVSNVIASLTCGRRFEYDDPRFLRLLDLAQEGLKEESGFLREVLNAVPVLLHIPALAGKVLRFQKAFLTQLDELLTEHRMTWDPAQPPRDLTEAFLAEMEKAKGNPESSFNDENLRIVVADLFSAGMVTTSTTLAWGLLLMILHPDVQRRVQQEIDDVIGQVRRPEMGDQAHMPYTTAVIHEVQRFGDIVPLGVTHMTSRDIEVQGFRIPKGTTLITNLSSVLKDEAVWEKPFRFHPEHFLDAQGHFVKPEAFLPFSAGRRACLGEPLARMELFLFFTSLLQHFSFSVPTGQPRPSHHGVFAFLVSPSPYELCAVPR
# Outline: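 P450-Glo CYP2D6 system: proluciferin substrate converted by enzyme to luciferin, read by luminescence proportional to activity. Enzyme-substrate mix with compound 10 min at room temperature, then NADPH regeneration 1 h before detection reagent.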
# [2] = target: Cytochrome P450 2C9 (Homo sapiens) (UniProt P11712); assay: Cytochrome P450 family 2 subfamily C member 9 (CYP2C9) small molecule antagonists: luciferase biochemical (cell-free) qHTS assay (AID 1645842; active = well fitted curve in the direction sought with a large enough effect in the repeat runs; an effect the other way counts as inactive or inconclusive; also: potency is read from the fitted curve at half-maximal effect; nearly all actives have a fitted effect of over 55% in size)
# Chain of Cytochrome P450 2C9 (Homo sapiens) (P11712 whole entry, looked up): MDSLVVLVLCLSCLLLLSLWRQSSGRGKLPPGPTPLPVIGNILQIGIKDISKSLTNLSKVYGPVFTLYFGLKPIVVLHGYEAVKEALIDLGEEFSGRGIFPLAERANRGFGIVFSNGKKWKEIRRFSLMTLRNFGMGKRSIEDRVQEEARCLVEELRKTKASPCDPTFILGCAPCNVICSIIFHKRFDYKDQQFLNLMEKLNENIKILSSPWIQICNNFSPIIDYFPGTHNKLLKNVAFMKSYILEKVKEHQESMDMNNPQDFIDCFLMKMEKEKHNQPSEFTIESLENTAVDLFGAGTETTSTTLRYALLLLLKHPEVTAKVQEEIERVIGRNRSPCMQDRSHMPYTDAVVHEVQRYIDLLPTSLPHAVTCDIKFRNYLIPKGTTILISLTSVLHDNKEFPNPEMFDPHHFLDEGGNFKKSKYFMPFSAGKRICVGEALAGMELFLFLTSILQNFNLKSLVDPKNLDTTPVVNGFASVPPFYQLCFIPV
# Outline: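 P450-Glo CYP2C9 system: proluciferin substrate with enzyme in mix containing 0.4% BSA, 10 min at room temperature, then NADPH regeneration solution added and incubated 1 h at 37C. Detection reagent stopped reaction; luminescence read after 20 min as RLU.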
# [3] = target: Catechol O-methyltransferase (Homo sapiens) (UniProt P21964); assay: Confirmatory Screen for Target Class Profiling of Small Molecule Inhibitors of Methyltransferases (AID 1745852; calls by dose curve; also: potency is read from the fitted curve at half-maximal effect); details: MTase-Glo luminescence, SAH detection, recombinant enzyme; measured here: COMT max response; stronger effect = lower value
# Chain of Catechol O-methyltransferase (Homo sapiens) (P21964 whole entry, looked up): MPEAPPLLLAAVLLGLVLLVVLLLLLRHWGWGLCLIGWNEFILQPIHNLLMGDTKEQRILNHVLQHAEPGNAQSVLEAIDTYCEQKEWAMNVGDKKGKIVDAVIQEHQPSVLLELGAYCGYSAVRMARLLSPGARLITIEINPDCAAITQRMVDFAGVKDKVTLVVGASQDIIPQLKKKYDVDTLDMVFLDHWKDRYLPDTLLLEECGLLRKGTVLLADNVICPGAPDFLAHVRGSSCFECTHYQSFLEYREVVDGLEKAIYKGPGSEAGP
# [4] = target: Guanidinoacetate N-methyltransferase (Homo sapiens) (UniProt Q14353); assay: as above; details: activity change, negative = inhibition: at 57.3 µM (top of the series) unless noted
# [5] = target: Nicotinamide N-methyltransferase (Homo sapiens) (UniProt P40261); assay: as above; details: MTase-Glo luminescence, SAH detection, recombinant enzyme; measured here: NNMT max response; stronger effect = lower value
# Chain of Nicotinamide N-methyltransferase (Homo sapiens) (P40261 whole entry, looked up): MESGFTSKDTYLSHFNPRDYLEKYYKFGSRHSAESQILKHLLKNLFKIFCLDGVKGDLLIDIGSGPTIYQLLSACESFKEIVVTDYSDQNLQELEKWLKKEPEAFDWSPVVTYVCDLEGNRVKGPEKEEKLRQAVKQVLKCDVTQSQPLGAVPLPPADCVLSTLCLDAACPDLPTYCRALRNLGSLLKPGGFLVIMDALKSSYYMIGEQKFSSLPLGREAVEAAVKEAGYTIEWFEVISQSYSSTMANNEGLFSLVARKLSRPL
# [6] = target: Phenylethanolamine N-methyltransferase (Homo sapiens) (UniProt P11086); assay: as above; details: MTase-Glo luminescence, SAH detection, recombinant enzyme; measured here: PNMT max response; stronger effect = lower value
# Chain of Phenylethanolamine N-methyltransferase (Homo sapiens) (P11086 whole entry, looked up): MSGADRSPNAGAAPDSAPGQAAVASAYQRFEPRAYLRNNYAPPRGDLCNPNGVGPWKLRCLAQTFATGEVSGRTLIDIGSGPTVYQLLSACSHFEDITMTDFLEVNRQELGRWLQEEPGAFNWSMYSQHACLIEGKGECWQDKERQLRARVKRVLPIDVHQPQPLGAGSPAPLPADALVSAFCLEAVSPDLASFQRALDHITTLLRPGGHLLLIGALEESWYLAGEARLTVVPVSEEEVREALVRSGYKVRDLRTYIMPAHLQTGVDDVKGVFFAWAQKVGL
# [7] = Primary fluorescence-based thiol-reactive (MSTI) qHTS assay for identification of artifact compounds. (AID 1845221);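 also: thiol-reactive compounds lower the probe fluorescence signal; nearly all actives have a fitted effect of over 65% in size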
# Outline: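 A multi-concentration qHTS design tested compounds against 4 uM MSTI, pH 7.4 phosphate-buffered saline. Plates were protected from light for 1 h at room temperature before imaging fluorescence.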
# [8] = Primary redox qHTS assay for identification of artifact compounds. (AID 1845223); also: potency is read from the fitted curve at half-maximal effect
# Outline: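 Redox-cycling detection via DTT (250 uM final) oxidation coupled to Amplex Red (25 uM)/HRP (250 mU/mL) in HBSS. 15 min preincubation plus 30 min after DTT, room temperature. Ex/Em 525/598 nm; 4-parameter Hill fit against DMSO and 10 uM DA3003.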
# CRL-7250 = normal cell line; assay: Cytotoxic Profiling of Annotated Libraries Using Quantitative High-Throughput Screening (AID 1296008); details: Five cell lines viability, CellTiter-Glo ATP luminescence, 48-72 h; max response: stronger effect = lower value; also: nearly all actives have a fitted effect of over 60% in size; also: potency is read from the fitted curve at half-maximal effect
# Outline: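 Cytotoxicity was measured as CellTiter-Glo ATP luminescence, read after 10 min at room temperature. Compound treatment of the cells lasted 48 or 72 hr at 37 degrees Celsius in a qHTS format.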
# HACAT = assay: qHTS assay to identify novel small-molecules to repurpose for Merkel cell carcinoma treatment (AID 1296009); details: MCC and control cell lines, CellTiter-Glo viability, 72 h; at 44.8 µM (top of the series) unless noted; also: nearly all actives have a fitted effect of over 60% in size
# Outline: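 Cell viability measured by CellTiter-Glo following 72 hr compound treatment at 37 degree celsius, with NPC and MIPE libraries tested in 8- and 11-point concentration series.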
# CAOV3 = assay: Primary qHTS to identify gynecologic anti-cancer compounds using libraries of approved drugs and bioactive compounds (AID 1345084); details: Gynecologic cancer cell panel viability, ATPlite luminescence, 48 h; series mostly up to 57.5 µM; also: nearly all actives have a fitted effect of over 55% in size; also: potency is read from the fitted curve at half-maximal effect
# Outline: (§1)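 ATP-based viability (ATPlite), 1,000 cells/well, 16 h pre-incubation, 48 h compound at 37 C, 5% CO2, 15 min RT before read.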
# PA-1 = assay: as above; details: Gynecologic cancer cell panel viability, ATPlite luminescence, 48 h; series mostly up to 57.5 µM
# Outline: as §1
# SKOV3 = assay: as above; details: Gynecologic cancer cell panel viability, ATPlite luminescence, 48 h; series mostly up to 57.5 µM
# Outline: as §1
# [9] = P-glycoprotein substrates identified in KB-8-5-11 adenocarcinoma cell line, qHTS therapeutic library screen (AID 1346987); also: nearly all actives have a fitted effect of over 65% in size; also: potency is read from the fitted curve at half-maximal effect
# Outline: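 In this qHTS, P-gp-rich KB-8-5-11 cells received library compounds across a concentration range. Viability was quantified by luminescence after 72 h at 37 degree C.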
smiles,measurement,setting,value
COc1ccc2c(c1)C[C@H](C(=O)Nc1ccc(-c3cn[nH]c3)cc1OCCN(C)C)CO2,Potency,[1],9.52 µM (active)
same,Potency,[2],4.25 µM (active)
same,activity,[3],-2.58%
same,"activity change, negative = inhibition",[4],-2.48% [at 9.47 µM]
same,activity,[5],-0.41%
same,activity,[6],0.522%
same,Potency,[7],inactive
same,Potency,[8],inactive
same,Potency,CRL-7250,20.6 µM (active)
same,outcome,HACAT,inactive
same,Potency,CAOV3,inactive
same,Potency,PA-1,inactive
same,Potency,SKOV3,inactive
CC/C(=C(\c1ccc(O)cc1)c1ccc(OCCNC)cc1)c1ccccc1,Potency,[7],inactive
same,Potency,[8],inactive
same,outcome,CRL-7250,inactive
same,outcome,HACAT,inactive
same,Potency,CAOV3,inactive
same,Potency,PA-1,inactive
same,Potency,SKOV3,inactive
CCOC(=O)c1cccc(CNc2ccc(N(C)C(=O)Nc3ccccc3)cc2)c1,Potency,[1],5.35 µM (active)
same,Potency,[2],0.601 µM (active)
same,Potency,[8],23.8 µM (active)
same,Potency,CRL-7250,1.3 µM (active)
same,Potency,CAOV3,inactive
same,Potency,SKOV3,14.1 µM (active)
CC(C)CCC[C@@H](C)[C@H]1CC[C@H]2[C@@H]3CC=C4C[C@@H](OC(=O)NCCN(C)C)CC[C@]4(C)[C@H]3CC[C@]12C,Potency,[8],inactive
same,outcome,CRL-7250,inactive
same,Potency,PA-1,inactive
same,Potency,SKOV3,22.4 µM (active)
CC1CCN(c2cc(NC(=O)c3ccccc3)ncn2)CC1,Potency,[9],16.4 µM (active)
same,Potency,[1],inactive
same,Potency,[2],9.52 µM (active)
same,Potency,[7],inactive
same,Potency,[8],inactive
same,max response,CRL-7250,-6.14% (inactive)
same,Potency,CAOV3,inactive
same,Potency,SKOV3,inactive
C/C=C(/COC(=O)/C(C)=C/C)C(=O)OC/C=C/c1ccc(OC)cc1,Potency,[7],inactive
same,Potency,[8],inactive
same,max response,CRL-7250,-7.59% (inactive)
same,outcome,HACAT,inactive
same,Potency,SKOV3,inactive
CC1CCC2C(C)(C)C(O)CCC2(C)C12Cc1c(O)cc3c(c1O2)CN(C(CCCN=C(N)N)C(=O)O)C3=O (stereo not drawn),Potency,[7],inactive
same,outcome,CRL-7250,inactive
same,outcome,HACAT,inactive [at 17.4 µM]
same,Potency,SKOV3,inactive
CC(C)N(CCCNC(=O)Nc1ccc(C(C)(C)C)cc1)C[C@H]1O[C@@H](n2cc(Br)c3c(N)ncnc32)[C@H](O)[C@@H]1O,Potency,[9],inactive
same,Potency,[1],15.1 µM (active)
same,activity,[3],-65.3%
same,Potency,[4],21.5 µM (active)
same,activity,[5],-73.5%
same,activity,[6],-94.2%
same,Potency,[7],inactive
same,max response,CRL-7250,-23.7% (inactive)
same,Potency,CAOV3,inactive
same,Potency,SKOV3,inactive
C[C@@H](c1nc(-c2ccc(C#N)cc2)cs1)[C@](O)(Cn1cncn1)c1cc(F)ccc1F,Potency,[2],6.01 µM (active)
same,Potency,[7],inactive
same,Potency,[8],inactive
same,max response,CRL-7250,-34.3% (inactive)
same,outcome,HACAT,inactive
same,Potency,PA-1,inactive
